# Laboratory results from PubChem BioAssay AID2284065 (EPA ToxCast).
# Calls of active or inactive are those of the source. How the source made its calls: active means hit-call score of the fitted dose curve at least 0.9, where 1 is the maximum; inactive means score below 0.9.
# Molecular target: CYP2C8, CYP2C8 (gene 1558) (UniProt P10632)
# Experiment: ERF_FR_ADME_hCYP2C8: Eurofins (ERF) CYP450-related Enzyme Activity (ADME) Assay for CYP2C8
# Experimental: ERF_FR_ADME_hCYP2C8 is a biochemical, single-readout assay that uses extracted gene-proteins in a cell-free assay. Measurements were taken 0.16 hour after chemical dosing in a 96-well plate. See CYP2C8 inhibition (HLM, amodiaquine substrate).ERF_FR_ADME_hCYP2C8 is an assay component calculated from the ERF_FR_ADME_hCYP2C8 assay. It is designed to measure enzyme activity using a type of enzyme reporter as detected by peak area response of desethylamodiaquine with HPLC-MS/MS technology.Data from the assay component ERF_FR_ADME_hCYP2C8 was analyzed at the assay endpoint, ERF_FR_ADME_hCYP2C8, in the positive analysis fitting direction relative to acetonitrile as the negative control and baseline of activity. Using a type of enzyme reporter, loss-of-signal activity can be used to understand changes in enzymatic activity as they relate to gene CYP2C8. To generalize the intended target to other relatable targets, this assay endpoint is annotated to the cyp intended target family, where the subfamily is […].
# Assay cells are incubated for 10 minutes at 37C with 10 uM amodiaquine.
# Chain of CYP2C8, CYP2C8 (gene 1558) (P10632 whole entry, looked up): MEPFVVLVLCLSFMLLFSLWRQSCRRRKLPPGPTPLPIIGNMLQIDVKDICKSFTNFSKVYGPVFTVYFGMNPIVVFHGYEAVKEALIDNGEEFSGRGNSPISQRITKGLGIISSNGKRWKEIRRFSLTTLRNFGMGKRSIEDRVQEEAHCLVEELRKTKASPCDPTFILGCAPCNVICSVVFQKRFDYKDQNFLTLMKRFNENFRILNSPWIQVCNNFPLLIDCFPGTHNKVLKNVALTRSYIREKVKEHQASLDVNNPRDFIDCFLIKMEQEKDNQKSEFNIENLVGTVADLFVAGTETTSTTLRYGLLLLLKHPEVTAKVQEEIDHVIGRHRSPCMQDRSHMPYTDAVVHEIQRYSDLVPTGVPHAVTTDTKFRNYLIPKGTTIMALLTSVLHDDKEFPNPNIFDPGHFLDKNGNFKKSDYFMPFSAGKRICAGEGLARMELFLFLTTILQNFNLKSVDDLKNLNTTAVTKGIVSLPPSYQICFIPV
row,Structure (SMILES),AC50
1,COc1cc(CCC(=O)CC(=O)CCc2ccc(O)c(OC)c2)ccc1O,1830 nM (active)
2,CCCCC[C@H](O)CC(=O)CCc1ccc(O)c(OC)c1,2270 nM (active)
